Common to all, as to type: functional
For test [1], the system named is Plasmodium falciparum. Description: GSK_TCMDC: Inhibition of Plasmodium falciparum 3D7 in whole red blood cells, using parasite LDH activity as an index of growth. Test compounds present at 2uM.
Test [2] concerns Plasmodium falciparum. The test is described as follows: GSK_TCMDC: Inhibition of Plasmodium falciparum Dd2 in whole red blood cells, using parasite LDH activity as an index of growth. Test compounds present at 2uM.
A further test has as its system HepG2. The test is described as follows: GSK_TCMDC: Percent inhibition of human HepG2 cell line. Test compounds present at 10uM.

Turning to `CCN(CC)CCN1C(=O)c2oc3ccc(Cl)cc3c(=O)c2C1c1ccc(SC)cc1` (configuration not stated), the Inhibition (commonly the percentage by which the read-out fell short of the control) in the test with Plasmodium falciparum [1] stood at 98%; in the test with Plasmodium falciparum [2], 6%; in the test with HepG2, 0%.
Consider `COc1ccc(OC)c(-c2ccc(=O)n(CC(=O)Nc3cccc4ccccc34)n2)c1`, for which the Inhibition in the test on Plasmodium falciparum [1] turned out to be 100%; in the test on Plasmodium falciparum [2], 95%; in the test with HepG2, 0%.
In the case of `Brc1ccc(Nc2nc(NCc3ccccc3)c3ccccc3n2)cc1`, the values for the Inhibition with Plasmodium falciparum [1], in the test with Plasmodium falciparum [2] and with HepG2 were 100%, 99% and 24%, respectively.
For `Cn1cnc2nc(NCCc3ccccc3)nc(NCc3cccc4ccccc34)c21` the same measures were 95%, 98% and 16%.
For `FC(F)(F)c1ccc2[nH]c(-c3ccc(-c4cccc(CN5CCN(c6ccncc6)CC5)c4)cc3)nc2c1.O=C(O)C(F)(F)F` the same measures were 100%, 99% and 82%.
For the compound `O=C(O)C(F)(F)F.O=S(=O)(NCCN1CCCC1)c1ccc(-c2ccc(CNCc3ccccc3)cc2)cc1`, the Inhibition came to 99% in the test with Plasmodium falciparum [1], 28% in the test on Plasmodium falciparum [2] and 47% in the test with HepG2.
Regarding `Cc1cc(N)c2cc(NC(=O)/C=C/c3ccc([N+](=O)[O-])cc3)ccc2n1`, the Inhibition in the test with Plasmodium falciparum [1] worked out at 100%; in the test on Plasmodium falciparum [2], 80%; in the test on HepG2, 76%.
With `Nc1ccc(-c2cnc3[nH]cc(-c4ccc(C(=O)O)cc4)c3c2)cn1.O=C(O)C(F)(F)F`, the Inhibition in the test on Plasmodium falciparum [1] was determined as 97%; in the test with Plasmodium falciparum [2], 99%; in the test with HepG2, 48%.
As for `Cc1[nH]c(C)c(-c2ccc(-c3cccc(Cl)c3)nc2)c(=O)c1Br`, the Inhibition in the test with Plasmodium falciparum [1] is reported as 96%; with Plasmodium falciparum [2], 96%; with HepG2 it was 10%.
As for `COc1cc(Cc2cnc(N)nc2N)cc(OCCNC(=O)OCc2ccccc2)c1OC`, the values for the Inhibition with Plasmodium falciparum [1], with Plasmodium falciparum [2] and with HepG2 were 93%, 0% and 6%, respectively.
For `c1cncc(Oc2ccc(Nc3ccnc4cc(-c5cccc(CNCCN6CCOCC6)c5)ccc34)cc2)c1`, the Inhibition was determined as 100% with Plasmodium falciparum [1], 99% in the test with Plasmodium falciparum [2] and 14% with HepG2.
As for `COc1ccc(CCNCCCCNCCc2ccc(OC)c3ccccc23)c2ccccc12.CS(=O)(=O)O`, the values for the Inhibition with Plasmodium falciparum [1], in the test with Plasmodium falciparum [2] and in the test with HepG2 were 100%, 33% and 100%, respectively.
`N=C(N)NC(=O)Nc1cc(Br)c(Br)c(Br)c1`: the figures for the Inhibition in the test on Plasmodium falciparum [1], in the test on Plasmodium falciparum [2] and in the test on HepG2 were 100%, 89% and 0%, respectively.
In the case of `OC(CNc1cccc(Cl)c1)Cn1c2ccc(Cl)cc2c2cc(Cl)ccc21` (configuration not stated), the Inhibition was 95% in the test on Plasmodium falciparum [1], 33% with Plasmodium falciparum [2] and 8% with HepG2.
As to `COc1cc(C(=O)NC2CC(C)(C)N(C)C(C)(C)C2)ccc1-c1nc2cc(Cl)c(Cl)cc2[nH]1`, the values for the Inhibition with Plasmodium falciparum [1], in the test on Plasmodium falciparum [2] and with HepG2 were 100%, 99% and 69%, respectively.
Take `O=C(/C=C/c1ccc(Cl)c(Cl)c1)NC1CCC(CN2CCC(Cc3c[nH]c4ccccc34)CC2)CC1` (configuration not stated): the Inhibition in the test with Plasmodium falciparum [1] is 100%; in the test on Plasmodium falciparum [2], 9%; in the test on HepG2 it was 25%.
Take `CCN(CC)c1nc(N)c2c(N)nc3c(c2c1C#N)C(=O)CN3Cc1ccccc1`: the values for the Inhibition in the test with Plasmodium falciparum [1], in the test on Plasmodium falciparum [2] and with HepG2 were 96%, 96% and 26%, respectively.
On to `FC(F)(F)Oc1cccc(CNc2noc(-c3sccc3Br)n2)c1`, for which the Inhibition with Plasmodium falciparum [1] turned out to be 100%; with Plasmodium falciparum [2] it was 97%; with HepG2, 0%.
Take `O=C(O)C(F)(F)F.O=S(=O)(NCCN1CCCC1)c1ccc(-c2ccccc2CNC2Cc3ccccc3C2)cc1`: the Inhibition with Plasmodium falciparum [1] was determined as 95%; in the test with Plasmodium falciparum [2] it was 67%; in the test with HepG2, 19%.
As for `Cc1ccc(O)cc1Nc1ccnc2ccc(-c3cccc(CN(C)C)c3)cc12`, the Inhibition in the test with Plasmodium falciparum [1] amounted to 100%; with Plasmodium falciparum [2], 99%; with HepG2 it was 0%.
In the case of `Cc1nc(-c2cccc(C(F)(F)F)c2)n2nc(Nc3ccc(OCCN4CCCC4)cc3)ncc12`, the Inhibition was 99% in the test on Plasmodium falciparum [1], 29% in the test on Plasmodium falciparum [2] and 30% with HepG2.
As to `CCC1(C)N=C(N)N=C(N)N1c1ccc(Cl)cc1.Cl` (configuration not stated), the Inhibition with Plasmodium falciparum [1] is on record as 95%; in the test on Plasmodium falciparum [2], 0%; with HepG2, 7%.
Take `CCCCCCNCc1c(O)ccc2c(CNCCCCCC)c(O)ccc12.Cl`: the Inhibition with Plasmodium falciparum [1] was found to be 100%; in the test on Plasmodium falciparum [2], 100%; in the test with HepG2 it was 22%.
For the compound `O=C(Cc1ccc(F)cc1)NC1CCN(c2ccnc3cc(Cl)ccc23)C1.O=C(O)C(F)(F)F` (configuration not stated), the Inhibition with Plasmodium falciparum [1] came out at 99%; in the test on Plasmodium falciparum [2], 85%; in the test with HepG2 it was 0%.
`FC(F)(F)c1ccc2[nH]c(-c3ccc(-c4ccc(CN5CCN(c6cnccn6)CC5)cc4)cc3)nc2c1.O=C(O)C(F)(F)F`: the Inhibition in the test with Plasmodium falciparum [1] is 99%; in the test with Plasmodium falciparum [2], 50%; with HepG2, 21%.
Regarding `COc1cc(C(F)(F)F)cc2[nH]c(CNCCCNc3nc4ccccc4[nH]3)cc12`, the values for the Inhibition in the test with Plasmodium falciparum [1], with Plasmodium falciparum [2] and in the test with HepG2 were 100%, 2% and 59%, respectively.
In the case of `Cc1cc2ncc(C(N)=O)c(Nc3ccc(N4CCOCC4)cc3)c2cc1S(C)(=O)=O.Cl`, the values for the Inhibition in the test with Plasmodium falciparum [1], with Plasmodium falciparum [2] and in the test with HepG2 were 100%, 96% and 0%, respectively.
Consider `Cc1ccc2nc(-c3ccc(C(=O)NCc4ccc(Cl)c(Cl)c4)cc3)[nH]c2c1C`, for which the Inhibition in the test on Plasmodium falciparum [1] amounted to 96%; in the test with Plasmodium falciparum [2], 26%; in the test on HepG2 it was 19%.
The like results for `Cn1ccc(C(=O)Nc2ccc3c(c2)CN(Cc2ccc(N4CCCC4)o2)CCC3)n1.O=CO` were, in that order, 80%, 72% and 19%.

The record behind these values is ChEMBL document CHEMBL1157539, “Thousands of chemical starting points for antimalarial lead identification” (Nature, 2010).
